Screening data (PubChem)
HGIII-sPLA2 inh = Inhibits HGIII-sPLA2 liposome hydrolysis, primary screen | Q9NZ20 | QFRET BODIPY PC-A2 liposome hydrolysis, fluorescence | inhibition, % at 12.2 µM | 370,000 tested, 0.56% active | AID 743126;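 active = inhibition above mean plus 3 SD of compounds lying within the high and low control bounds, cut at about 19% in these data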;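 note: 0% = median of test compound wells and 100% = no enzyme DMSO wells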
Target sequence (Q9NZ20 whole entry, looked up): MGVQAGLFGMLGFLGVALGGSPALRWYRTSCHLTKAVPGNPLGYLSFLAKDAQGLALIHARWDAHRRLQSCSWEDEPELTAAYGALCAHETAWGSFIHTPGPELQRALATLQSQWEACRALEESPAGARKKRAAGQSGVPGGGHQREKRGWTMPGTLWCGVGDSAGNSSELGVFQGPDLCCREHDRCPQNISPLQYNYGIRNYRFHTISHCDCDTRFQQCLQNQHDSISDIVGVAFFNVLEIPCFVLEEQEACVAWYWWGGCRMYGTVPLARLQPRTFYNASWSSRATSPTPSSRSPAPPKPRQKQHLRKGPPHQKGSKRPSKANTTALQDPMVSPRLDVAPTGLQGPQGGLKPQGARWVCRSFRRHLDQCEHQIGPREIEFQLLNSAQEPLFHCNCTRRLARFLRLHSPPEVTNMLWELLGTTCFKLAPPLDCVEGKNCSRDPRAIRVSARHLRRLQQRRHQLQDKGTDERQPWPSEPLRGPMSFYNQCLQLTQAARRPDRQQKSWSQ
UBC13 polyUb = blocks human UBC13 polyubiquitin chain formation | P61088 | TR-FRET | inhibition, % at 20 µM | 330,000 tested, 0.47% active | AID 485273; in the data active = inhibition above about 45%, passing the limit was not always enough
NR3A LBD binder = modulators (binders) of human NR3A ligand-binding domain | NR3A LBD differential scanning fluorimetry, Tm shift; 0% = protein alone, 100% = glycine-bound protein | Tm shift relative to glycine control, % at 25 µM | 340,000 tested, 2.5% active | AID 1259313;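 active = melting temperature shift of at least 10% of the positive control shift, at one fixed dose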
SUMO HTRF inh = inhibitors of human SUMOylation (UBC9); 290,000 tested, 0.36% active; P63279; HTRF SUMOylation assay, SAE1/SAE2 + UBC9, in vitro; inhibition, % at 35 µM; in the data active = inhibition above about 50%, passing the limit was not always enough
Target sequence (P63279 whole entry, looked up): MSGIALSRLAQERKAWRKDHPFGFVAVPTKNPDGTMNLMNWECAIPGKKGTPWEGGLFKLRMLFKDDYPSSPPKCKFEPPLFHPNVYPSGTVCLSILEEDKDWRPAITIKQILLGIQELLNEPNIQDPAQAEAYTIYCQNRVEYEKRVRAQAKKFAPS
Casp3 UBC13 ctr = inhibits human caspase-3 in UBC13 counter-screen | shares compounds with UBC13 polyUb | Recombinant caspase-3, Caspase-Glo 3/7 luminescence, 60 min | inhibition, % at 20 µM | 1,400 tested, 4% active;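 active = mean inhibition across replicates above about 26%, limit read from the data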;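 note: plate controls were DMSO with caspase-3 for no effect and DMSO wells lacking enzyme for full effect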
UBC13 confirm = confirmation of human UBC13 polyubiquitin inhibitors; UBC13 polyubiquitination, TR-FRET, biochemical; AID 488859; 1,400 tested, 68% active; shares compounds with UBC13 polyUb; inhibition, % at 10 µM; in the data active = inhibition above about 45%
sPLA2 confirm = human GIII-sPLA2 inhibition, confirmation. shares compounds with HGIII-sPLA2 inh. inhibition, % at 12.2 µM. recombinant hGIII-sPLA2, BODIPY PC-A2 QFRET fluorescence. 2,000 tested, 34% active. AID 743280;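 active = mean inhibition across triplicates above the hit cutoff set in the earlier primary screen, cut at about 19% in these data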;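 note: 0% = enzyme with DMSO and 100% = DMSO wells lacking enzyme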
BODIPY interf = 535nm fluorescence interference, HGIII-sPLA2 counter-screen | 2,000 tested, 8.5% active | shares compounds with HGIII-sPLA2 inh | inhibition, % at 12.2 µM | BODIPY FL product fluorescence interference, QFRET;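 active = average inhibition above the solvent-only control mean plus 3 SD, cut at about 6% in these data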;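 note: 0% = DMSO with substrate plus product and 100% = DMSO with substrate alone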
535nm interf DR = 535nm optical interference dose response, HGIII-sPLA2 counter-screen; shares compounds with HGIII-sPLA2 inh; BODIPY FL product fluorescence interference, cell-free; IC50, µM; 240 tested, under 10 active; AID 743455;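 active = IC50 at or below 10 µM; inactive = IC50 above 10 µM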
* hit, by the source's call; / = no result shown. Most compounds without a hit are left out; they make up all but 3.3% or so of the library.

SMILES	HGIII-sPLA2 inh	UBC13 polyUb	NR3A LBD binder	SUMO HTRF inh	others
CN(C)c1ccc(/C=C/C=C/c2sc3ccccc3[n+]2C)cc1	21*	-103	-3	-57	sPLA2 confirm=41*;BODIPY interf=-15;535nm interf DR=>122
CN=C1CN=C(c2ccc[nH]2)c2cc(Cl)ccc2N1	19*	/	/	/	sPLA2 confirm=8;BODIPY interf=1
O=C(NC(Cc1ccccc1)P(=O)(O)Oc1ccccc1)OCc1ccccc1 (stereo not drawn)	-3	/	/	/
CC(=Nc1ccccc1N)c1c(O)n(C)c(=O)n(C)c1=O	20*	2	-3	1	sPLA2 confirm=6;BODIPY interf=-6
O=P1(NCCCl)OCCCN1CCCl (stereo not drawn)	-3	46*	1	/	Casp3 UBC13 ctr=4;UBC13 confirm=3
CN1C(=O)CCS(=O)(=O)C1c1ccc(Cl)cc1 (stereo not drawn)	3	/	/	/
N[C@@H](Cc1c[nH]c2ccccc12)c1nnc(SCc2ccccc2)o1	-25	7	0	-8
CCCCc1ccc2[nH]cc(CCN)c2c1	30*	9	-1	24	sPLA2 confirm=8;BODIPY interf=-14
Cc1ccc2nc(-c3ccc(CN4CCC(n5nnc6ccccc65)CC4)cc3)c(-c3ccccc3)nc2c1	-5	/	/	/
CC1OC(OC2CC(O)C3(CO)C4C(O)CC5(C)C(C6=CC(=O)OC6)CCC5(O)C4CCC3(O)C2)C(O)C(O)C1O (stereo not drawn)	28*	/	0	/	sPLA2 confirm=4;BODIPY interf=-6
O=C(CN1C(=O)CN=C(c2ccccc2)c2cc(Cl)ccc21)NC1CCCCC1	12	/	/	/
CC12CNCC(C)(CNC1)C2O (stereo not drawn)	0	57*	2	31	Casp3 UBC13 ctr=0;UBC13 confirm=1
COCCCNC(=O)c1c(NC(=O)c2ccccc2)n(Cc2ccccc2)c2nc3ccccc3nc12	3	49*	-1	/	Casp3 UBC13 ctr=-1;UBC13 confirm=37
O=c1[nH]c(=O)n(-c2ccc(Br)cc2)c(O)c1C=NCCN1CCCCC1	-6	-7	2	25
O=[N+]([O-])c1cccc(NP(=O)(Oc2ccccc2)Oc2ccccc2)c1	-20	8	-8	5
NC(N)=N/N=C/c1cn(-c2ccccc2)nc1-c1cccs1	-4	79*	1	15	Casp3 UBC13 ctr=2;UBC13 confirm=85*
COc1ccc(Cn2c(O)c(C=NCCN3CCOCC3)c(=O)[nH]c2=O)cc1	1	1	-2	9
NC(N)=Nc1ccc2[nH]c3c(c2c1)C[C@@]1(O)[C@H]2Cc4ccc(O)c5c4[C@@]1(CCN2CC1CC1)[C@H]3O5	/	53*	1	/	Casp3 UBC13 ctr=-6;UBC13 confirm=11
CCOC(=O)c1sc(/N=C/c2c(O)n(-c3ccccc3)c(=O)[nH]c2=O)c(C#N)c1C	-10	-10	1	9
O=C(C(=O)N1CCOCC1)c1cn(Cc2ccc(F)cc2)c2ccccc12	3	45*	-2	27	Casp3 UBC13 ctr=-4;UBC13 confirm=42
CCN(CC)CCCNC(=O)c1c(O)c2ccccc2n(Cc2ccccc2)c1=O	-2	53*	-1	-4	Casp3 UBC13 ctr=2;UBC13 confirm=74*
CC(=O)N1c2ccccc2C(c2ccccc2)=NCC1C(=O)NCc1ccccc1 (stereo not drawn)	1	/	/	/
N#CCC[C@H]1CC[C@]2(CCCN(Cc3ccccn3)C2)O1	2	/	/	/
CCCCn1c(NS(=O)(=O)c2ccc(C)cc2)c(C(=O)OCC)c2nc3ccccc3nc21	-18	-9	13*	99*
Fc1ccc(C[n+]2c(-c3ccccc3)cc(-c3ccccc3)cc2-c2ccccc2)cc1	7	34	-6	/
SMILES	HGIII-sPLA2 inh	UBC13 polyUb	NR3A LBD binder	SUMO HTRF inh	others
CCCCCCCSc1cc(OC)c(CCNC)cc1OC	4	51*	-1	16	Casp3 UBC13 ctr=-2;UBC13 confirm=62*
O=C(CN1C(=O)[C@@H](Cc2c[nH]c3ccccc23)N=C(c2ccccc2)c2ccccc21)NC1CCCCC1	-81	/	/	/
N#CC1c2ccccc2-n2nncc2CN1C(=O)c1cccnc1 (stereo not drawn)	5	/	/	/
N#Cc1ccc(NC(=S)N2Cc3ccc(Br)cc3-n3nncc3C2)cc1	11	/	/	/
COC(=O)C(C)Oc1cc(C)cc2oc(=O)c3c(c12)CCCC3 (stereo not drawn)	2	6	-1	24
CS(=O)(=O)N1Cc2cc(Br)ccc2-n2nncc2C1	3	/	/	/
COc1ccc(CCNCc2cccc(C(F)(F)F)c2)cc1OC	0	8	-2	0
CN(C)c1ccc(/C=C/c2cc[n+](C)c3ccccc23)cc1	26*	/	0	-120	sPLA2 confirm=33*;BODIPY interf=-14;535nm interf DR=>122
CC(C)Oc1ccc(C2(C#N)CC[N+](C)(C)CC2)cc1	22*	6	-2	9	sPLA2 confirm=-2;BODIPY interf=-4
O=[N+]([O-])c1ccc(N2CCNCC2)cc1N1CCCCCC1	36*	-54	1	9	sPLA2 confirm=17;BODIPY interf=-12
CN(C)c1ccc(/C=C2/C(=O)NC(=O)N(Cc3ccco3)C2=O)cc1	-6	-44	2	27
CN1C(=O)[C@@]23C[C@]4(c5c[nH]c6ccccc56)c5ccccc5N(S(=O)(=O)c5ccccc5)[C@@H]4N2C(=O)[C@@H]1SS3	-12	/	/	/
CCOC(=O)c1cccc([P+](=O)O)c1	1	0	-1	13
Cc1cc(-c2cc(C)c(N)c(C)c2)cc(C)c1N	22*	/	2	/	sPLA2 confirm=22*;BODIPY interf=1
O=[N+]([O-])c1ccc(NCCO)c2ncccc12	22*	-81	-3	-13	sPLA2 confirm=4;BODIPY interf=-1
Brc1csc(N2CCNCC2)n1	12	/	/	/
O=C(C(=O)N1CCOCC1)c1cn(Cc2ccccc2Cl)c2ccccc12	-1	54*	0	-10	Casp3 UBC13 ctr=-2;UBC13 confirm=53*
N=c1c2c(-c3ccccc3)c(-c3ccccc3)n(Cc3ccccc3)c2ncn1C1CCC(O)CC1 (stereo not drawn)	2	/	/	/
S=P(c1ccccc1)(c1ccccc1)c1cnc2ccccn12	3	/	/	/
COC(=O)C1=C(c2ccc(OCc3ccccc3)cc2)C[C@@H]2CC[C@H]1N2C(=O)NC1CCN(Cc2ccccc2)CC1	/	55*	-5	/	Casp3 UBC13 ctr=-3;UBC13 confirm=30
CCOC(=O)c1c(/N=C/c2c(O)n(-c3cccc(C)c3)c(=O)[nH]c2=O)sc2c1CCCC2	20*	6	24*	22	sPLA2 confirm=13;BODIPY interf=-4
COc1ccccc1CCNCc1cccc(C(F)(F)F)c1	2	52*	1	4	Casp3 UBC13 ctr=0;UBC13 confirm=10
CC(C)Oc1ccc(CCN)cc1Cl	23*	4	3	-2	sPLA2 confirm=4;BODIPY interf=-7
C[n+]1c(-c2ccccc2)sc2ccccc21	-9	-5	1	7
COc1cc2c(c(OC)c1OC)-c1ccc(O)c(=O)cc1[C@@H](N)CC2	1	100*	-6	/	Casp3 UBC13 ctr=1;UBC13 confirm=93*
